Test [1] has as its target Thyrotropin receptor (Homo sapiens) (UniProt P16473). Description: qHTS assay to identify small molecule antagonists of the thyroid stimulating hormone receptor (TSHR) signaling pathway (AID 1259385; calls by dose curve; further: nearly all actives have a fitted effect of over 20% in size). A digest of the protocol: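 TSHR-HEK293 cells (800/well) plated 18 h, then compounds with Ro20-1724 and TSH at 1.5 ng/mL final, 30 min at room temperature. cAMP quantified by HTRF (cAMP-d2/anti-cAMP-cryptate, 1 h); 15 concentrations in triplicate.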
On the technique in general: In qHTS, concentration-response curves come from the screen itself.

Test [2] can be described thus: qHTS assay to identify small molecule agonists of the estrogen receptor alpha (ER-alpha) signaling pathway in the presence of an antagonist - cell viability counter screen (AID 1259386).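 Further: series mostly up to about 92 µM; cells exposed to compounds for 22 h at 37 °C before the viability read; nearly all actives have a fitted effect of over 30% in size.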 In outline: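 The test measures whether compounds kill ER-alpha reporter cells (VM7Luc4E2) under antagonist co-treatment (ICI-182,780, 10.0nM). Fluorescence from CellTiter-Fluor is read after a 22hr exposure.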

Test [3] has as its target Progesterone receptor (Homo sapiens) (UniProt P06401). Description: qHTS assay to identify small molecule agonists of the progesterone receptor (PR) signaling pathway (AID 1346784; calls by dose curve; further: nearly all actives have a fitted effect of over 30% in size). In outline: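 The screen uses PR-UAS-bla HEK 293T cells in charcoal-stripped serum (2%). Compounds are applied for 16 hr at 37C after a 6 hr pre-incubation, and reporter activity is detected with a FRET beta-lactamase substrate after 2 hr at room temperature.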

The target is the same in test [4]. Description: qHTS assay to identify small molecule antagonists of the progesterone receptor (PR) signaling pathway (AID 1346795; active means well fitted inhibition curve with a large enough effect in the signal ratio in the repeat runs, not every such curve was filed as active; the % refers to the signal ratio; further: potency means the concentration at half of the fitted maximal effect). In outline:
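After 6 hr plating at 37C in 2% stripped-serum medium, PR-UAS-bla HEK293T cells got compounds, then 1 nM R5020. Sixteen hours later, LiveBLAzer substrate was applied for 2 hr at room temperature and fluorescence was recorded.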

The nature of test [5]: qHTS assay to identify small molecule antagonists of the progesterone receptor (PR) signaling pathway - cell viability counter screen (AID 1346798). Further: series mostly up to about 92 µM; nearly all actives have a fitted effect of over 50% in size. In outline: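 Viability was determined by ATP-based luminescence (CellTiter-Glo) in PR-UAS-bla HEK293T cells cultured in 2% charcoal-stripped serum and incubated 16 hr with compounds under R5020 stimulation.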
Test [6] in a line: qHTS assay to identify small molecule agonists of the progesterone receptor (PR) signaling pathway - cell viability counter screen (AID 1346799; calls by dose curve; further: nearly all actives have a fitted effect of over 45% in size). In outline: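 Viability was scored by ATP luminescence (CellTiter-Glo, 30 min, room temperature) in the same wells used for the reporter readout, after 16 hr compound exposure of PR-UAS-bla HEK293T cells.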
The nature of test [7]: qHTS assay to identify small molecule antagonists of the TGF-beta/Smad signaling pathway - cell viability counter screen (AID 1346824). Further: nearly all actives have a fitted effect of over 50% in size. A digest of the protocol: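 SBE-bla HEK 293T cells, incubated overnight, then compound plus 0.25 ng/mL TGF-beta1 (stock added) for 5 hr at 37 C. Viability was read in the same wells by CellTiter-Glo luminescence after 30 min at room temperature.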

Test [8] is described as follows: qHTS assay to identify small molecule agonists of the TGF-beta/Smad signaling pathway - cell viability counter screen (AID 1346829). Further: top concentration of the series differs between compounds; nearly all actives have a fitted effect of over 45% in size. A digest of the protocol:
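Compound-treated SBE-bla HEK 293T cells (5 hr, 37 C) were assessed for viability with CellTiter-Glo in parallel with the reporter read.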

Test [9] is described as follows: qHTS assay to identify small molecule agonists of the TGF-beta/Smad signaling pathway (AID 1346859; active means well fitted activation curve with a large enough effect in the signal ratio in the repeat runs, not every such curve was filed as active; the % refers to the signal ratio; further: series mostly up to about 77 µM). In outline:
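Dual-wavelength fluorescence (460/530 nm emission) quantified beta-lactamase expression under the Smad binding element in HEK 293T cells following 5 hr compound treatment at 37 C.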

Test [10] addresses Thyrotropin-releasing hormone receptor (Homo sapiens) (UniProt P34981). In words: qHTS assay to identify small molecule antagonists of the thyrotropin-releasing hormone receptor (TRHR) signaling pathway (AID 1346877; active means well fitted inhibition curve with a large enough effect in the repeat runs, not every such curve was filed as active; further: series mostly up to about 51 µM). In outline: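 Overnight-plated (18 h, 37 °C) HEK293 cells expressing TRHR were dye-loaded 2 h, treated with compound, then stimulated with TRH at 1 nM final. Fluorescence intensity was captured every second for 3 min.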

We go through 25 compounds from PubChem BioAssay (Tox21).

A number with no mark means an inactive call. Inconclusive results are not listed. Active and inactive are the calls of the source. Unless noted, the call rests on the fitted dose curve; in most records, active means well fitted curve in the direction sought with a large enough effect in the repeat runs; inconclusive means weak or mixed curves; inactive means no such curve, though single readings can be large; an effect the other way counts as inactive or inconclusive.

Chain of Progesterone receptor (Homo sapiens) (P06401 whole entry, looked up): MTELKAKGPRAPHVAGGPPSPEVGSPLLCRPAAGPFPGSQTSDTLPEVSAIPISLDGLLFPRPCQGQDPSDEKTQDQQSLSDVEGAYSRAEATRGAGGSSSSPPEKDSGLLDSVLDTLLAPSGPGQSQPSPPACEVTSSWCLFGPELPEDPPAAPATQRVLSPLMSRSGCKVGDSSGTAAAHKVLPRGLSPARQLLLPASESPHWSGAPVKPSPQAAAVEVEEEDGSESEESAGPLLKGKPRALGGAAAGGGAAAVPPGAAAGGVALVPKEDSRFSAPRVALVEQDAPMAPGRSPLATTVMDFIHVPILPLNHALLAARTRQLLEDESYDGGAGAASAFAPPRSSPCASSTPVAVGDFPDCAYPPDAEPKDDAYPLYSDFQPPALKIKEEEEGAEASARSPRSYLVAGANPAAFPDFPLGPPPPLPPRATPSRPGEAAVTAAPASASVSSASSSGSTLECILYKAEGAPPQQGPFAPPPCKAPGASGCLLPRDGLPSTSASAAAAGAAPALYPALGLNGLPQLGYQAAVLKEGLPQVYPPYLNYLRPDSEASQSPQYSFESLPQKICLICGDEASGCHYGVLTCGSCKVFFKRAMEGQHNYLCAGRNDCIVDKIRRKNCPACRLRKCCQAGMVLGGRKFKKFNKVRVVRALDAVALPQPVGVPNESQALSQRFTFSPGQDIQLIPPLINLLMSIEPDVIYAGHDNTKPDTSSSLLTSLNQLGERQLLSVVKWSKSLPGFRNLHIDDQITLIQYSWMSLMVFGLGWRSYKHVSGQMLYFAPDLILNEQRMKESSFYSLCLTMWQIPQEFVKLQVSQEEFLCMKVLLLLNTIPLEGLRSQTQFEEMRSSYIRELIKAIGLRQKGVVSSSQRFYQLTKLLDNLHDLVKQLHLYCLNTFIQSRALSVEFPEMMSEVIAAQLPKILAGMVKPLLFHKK
Chain of Thyrotropin receptor (Homo sapiens) (P16473 whole entry, looked up): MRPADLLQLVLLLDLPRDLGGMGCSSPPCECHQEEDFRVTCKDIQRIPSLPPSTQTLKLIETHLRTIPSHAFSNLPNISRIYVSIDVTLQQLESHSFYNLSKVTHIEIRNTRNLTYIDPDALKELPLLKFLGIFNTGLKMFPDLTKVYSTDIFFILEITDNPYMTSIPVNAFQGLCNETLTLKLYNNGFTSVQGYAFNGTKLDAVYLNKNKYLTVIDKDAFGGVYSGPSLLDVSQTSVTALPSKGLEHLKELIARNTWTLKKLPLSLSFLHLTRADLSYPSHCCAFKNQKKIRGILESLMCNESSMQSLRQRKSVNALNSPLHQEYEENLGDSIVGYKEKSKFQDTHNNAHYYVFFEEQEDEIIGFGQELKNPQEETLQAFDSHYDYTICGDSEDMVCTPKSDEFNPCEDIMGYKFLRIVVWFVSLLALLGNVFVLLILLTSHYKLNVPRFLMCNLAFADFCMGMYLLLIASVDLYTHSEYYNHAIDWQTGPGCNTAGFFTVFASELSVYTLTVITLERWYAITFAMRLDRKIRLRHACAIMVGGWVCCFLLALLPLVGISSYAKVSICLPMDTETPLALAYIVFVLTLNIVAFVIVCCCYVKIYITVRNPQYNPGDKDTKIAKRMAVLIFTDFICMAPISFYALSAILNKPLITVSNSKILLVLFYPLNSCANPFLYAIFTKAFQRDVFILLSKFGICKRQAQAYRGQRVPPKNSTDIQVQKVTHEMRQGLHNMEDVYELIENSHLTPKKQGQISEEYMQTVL
Chain of Thyrotropin-releasing hormone receptor (Homo sapiens) (P34981 whole entry, looked up): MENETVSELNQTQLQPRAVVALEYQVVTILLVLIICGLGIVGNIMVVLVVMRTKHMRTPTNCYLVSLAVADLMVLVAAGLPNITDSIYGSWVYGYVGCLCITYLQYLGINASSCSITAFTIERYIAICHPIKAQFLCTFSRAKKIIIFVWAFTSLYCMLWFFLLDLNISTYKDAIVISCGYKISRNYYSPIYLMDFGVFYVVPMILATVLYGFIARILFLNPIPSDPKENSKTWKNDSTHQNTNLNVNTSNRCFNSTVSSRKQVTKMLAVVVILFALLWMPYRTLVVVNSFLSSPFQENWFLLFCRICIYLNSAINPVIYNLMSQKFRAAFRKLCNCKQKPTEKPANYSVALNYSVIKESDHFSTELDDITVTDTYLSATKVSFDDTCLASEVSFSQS

Take `COC1CCC=CO1` (stereo not drawn): the Potency result in [1], in [2], in test [3], in test [4], in test [5] and in test [6] was “inactive” throughout. The Potency entry in test [8] and in [9] was “inactive” each time. Further, the call in test [7] was inactive.

As for `CCC(CO)(CO)[N+](=O)[O-]`, the Potency entry in [1], in test [2], in [3], in [4], in test [5] and in test [6] was “inactive” each time. The Potency result in [8] and in [9] was “inactive” each time. Besides, the outcome in test [7] was inactive.

Turning to `O=C(O)c1ccc(O)cc1O`, the Potency entry in test [1], in test [2], in [3], in test [4], in test [5] and in test [6] was “inactive” throughout. Further, the Potency result in test [8] and in [9] was “inactive” in each case. Further, the compound was called inactive in [7] and in test [10].

Regarding `C/C(C=O)=C\c1ccccc1`, the Potency result in test [1], in test [2], in test [3], in [4], in test [5] and in test [6] was “inactive” in each case. For the same compound, the Potency entry in test [8] and in [9] was “inactive” each time. The compound was called inactive in test [7].

`CCOC(=O)Oc1ccc(CCNC(=O)[C@H](CCSC)NC(C)=O)cc1OC(=O)OCC`: the Potency entry in [1], in test [2], in test [3], in [4], in test [5] and in test [6] was “inactive” throughout. Also, the Potency entry in test [8] and in test [9] was “inactive” in each case. Further, the result in test [7] was inactive.

For the compound `CC(C)COC(=O)COc1cc(Cl)c(Cl)cc1Cl`, the Potency result in test [1], in test [2], in test [3], in test [4], in test [5] and in [6] was “inactive” throughout. Further, the Potency entry in [8] and in [9] was “inactive” throughout. Also, the compound was called inactive in test [7] and in test [10].

With `CCO[Si](C)(CCCOCC1CO1)OCC` (stereo not drawn), the Potency entry in [1], in [2], in test [3], in [4], in [5] and in [6] was “inactive” in each case. The Potency result in test [8] and in test [9] was “inactive” throughout. For the same compound, the result in [7] was inactive.

`CC(=O)NCCO`: the Potency result in test [1], in [2], in [3], in test [4], in [5] and in test [6] was “inactive” throughout. The Potency entry in test [8] and in test [9] was “inactive” in each case. Also, in test [7], the result was inactive.

Turning to `COC(OC)OC`, the Potency entry in [1], in test [2], in test [3], in test [4], in test [5] and in test [6] was “inactive” throughout. For the same compound, the Potency entry in test [8] and in test [9] was “inactive” each time. Also, in test [7], the compound was called inactive.

As to `CCCCOC(=O)CCCCC(=O)OCCCC`, the Potency result in test [1], in test [2], in test [3], in test [4], in test [5] and in [6] was “inactive” throughout. Moreover, the Potency result in [8] and in test [9] was “inactive” each time. Besides, the call in test [7] was inactive.

Turning to `CC12CC3CC(C)(C1)CC(N)(C3)C2`, the Potency result in [1], in test [2], in [3], in test [4], in test [5] and in [6] was “inactive” throughout. In addition, the Potency entry in test [8] and in [9] was “inactive” in each case. In addition, the compound was called inactive in test [7].

As to `CC(C)(O)CCc1ccccc1`, the Potency result in [1], in test [2], in test [3], in [4], in [5] and in test [6] was “inactive” each time. Also, the Potency entry in test [8] is “inactive”. For the same compound, the outcome in test [7] was inactive.

In the case of `CSCC[C@H](NC(=O)[C@H](Cc1c[nH]c2ccccc12)NC(=O)CCNC(=O)OC(C)(C)C)C(=O)N[C@@H](CC(=O)O)C(=O)N[C@@H](Cc1ccccc1)C(N)=O`, the Potency result in test [1], in test [2], in test [3], in test [4], in test [5] and in test [6] was “inactive” each time. In test [8], the Potency result was “inactive”. Moreover, the call in test [7] was inactive.

Turning to `CC(=O)N[C@@H](Cc1ccc(O)cc1)C(=O)O`, the Potency result in test [1], in [2], in test [3], in test [4], in [5] and in [6] was “inactive” in each case. The Potency entry in test [8] and in [9] was “inactive” in each case.

On to `CC(C)(O)c1coc(S(=O)(=O)NC(=O)Nc2c3c(cc4c2CCC4)CCC3)c1`, for which the Potency entry in test [1], in test [2], in test [3], in test [4], in [5] and in test [6] was “inactive” throughout. Also, the Potency result in test [8] and in test [9] was “inactive” each time. Besides, the outcome in [7] and in test [10] was inactive.

Turning to `Cc1cccc(C)c1NC(=O)c1cc(S(N)(=O)=O)c(Cl)cc1O`, the Potency result in test [1], in [2], in test [3], in test [4], in test [5] and in test [6] was “inactive” each time. Besides, the Potency result in test [8] and in test [9] was “inactive” in each case. The compound was classed as inactive in [7] and in test [10].

Take `CCN(CC)CCNC(=O)c1cc(Cl)c(N)cc1OC`: the Potency entry in [1], in [2], in test [3], in [4], in test [5] and in [6] was “inactive” throughout. Moreover, the Potency result in test [8] is “inactive”. In addition, the compound was classed as inactive in [7] and in [10].

On to `Cc1c[nH]c2ccccc12`, for which the Potency entry in [1], in test [2], in [3], in test [4], in test [5] and in test [6] was “inactive” each time. Also, the Potency result in test [8] and in test [9] was “inactive” each time. In addition, the call in [7] and in [10] was inactive.

As to `CSSc1ccoc1C`, the Potency entry in test [1], in test [2], in [3], in test [4], in [5] and in [6] was “inactive” each time. Further, the Potency result in [8] was “inactive”. For the same compound, the compound was classed as inactive in test [7] and in test [10].

Turning to `CC(C)(C)C(O)/C=C/c1ccc2c(c1)OCO2` (stereo not drawn), the Potency result in test [1], in test [2], in test [3], in [5], in [6] and in test [8] was “inactive” each time. Besides, the Potency result in test [9] is “inactive”. For the same compound, the Potency in [4] is 23.7 µM (active). For the same compound, the result in test [7] and in test [10] was inactive.

On to `CCCCCCCCCCCCCC(=O)OCC(O)CO` (stereo not drawn), for which the Potency result in test [1], in [2], in test [3], in test [4], in test [5] and in test [6] was “inactive” each time. Moreover, the Potency result in [8] and in test [9] was “inactive” throughout.

Consider `O=CNNC=O`, for which the Potency entry in test [1], in test [2], in test [3], in [4], in test [5] and in [6] was “inactive” each time. Also, the Potency entry in test [8] and in test [9] was “inactive” each time. Further, the compound was called inactive in [7] and in test [10].

For the compound `O=NN(CCCl)C(=O)NCCCl`, the Potency result in test [1], in test [2], in test [3], in [4], in [5] and in test [6] was “inactive” throughout. Also, the Potency result in test [8] and in test [9] was “inactive” each time. Moreover, the call in test [7] and in test [10] was inactive.

On to `C=Cc1ccc(OC(C)=O)cc1`, for which the Potency entry in [1], in test [2], in test [3], in test [4], in test [5] and in test [6] was “inactive” in each case. Moreover, the Potency entry in [8] is “inactive”.

With `O=c1[nH][nH]c(=O)c2cc([N+](=O)[O-])ccc12`, the Potency result in test [1], in test [2], in test [3], in test [4], in [5] and in [6] was “inactive” throughout. Besides, the Potency result in test [8] and in [9] was “inactive” throughout. Besides, the result in [7] and in [10] was inactive.
